# According to PubChem BioAssay AID686934 (National Center for Advancing Translational Sciences (NCATS), 2013):
# Results filed as inconclusive are left out. Values without a mark were called inactive. Calls follow the shape of the dose curve; as a rule, active = well fitted curve in the direction sought with a large enough effect; inconclusive = small, poorly fitted or top-dose-only effect, or another doubt; inactive = no such curve, though single readings can be large or run the other way.
# Assay: qHTS screen for small molecules that inhibit ELG1-dependent DNA repair: SAR in Cell-Based Luciferin Counter Assay
# Details: cell-based luciferase counter-screen, luminescence; series mostly up to 45.7 µM; activity change, negative = inhibition: at the top concentration
# From the text: Cancer cells divide rapidly compared to normal cells in the body. During cell division, cancer cells need to duplicate their genome by DNA replication. The failure of genome duplication leads to cancer cells' death. Therefore, inhibitors of DNA replication could specifically kill cancer cells. Based on this concept, many chemotherapeutic agents were developed and have been used to treat cancer patients. However, there are a limited number of agents available in the clinical setting, and some of those that do exist have low efficacy and severe side effects. Therefore, if we can find the compounds that effectively block DNA replication either by directly damaging DNA or by inhibiting other cellular mechanisms, the options for cancer treatment will be broadened. With this in mind, we developed a quantitative high-throughput ELG1-luciferase reporter gene assay. Small molecules that specifically block ELG1 function in response to DNA damage can be identified by monitoring the suppression of luciferase activity. Since ELG1 defines a pathway for repairing DNA damage, agents blocking ELG1 function can be used to sensitize cancer cells to chemotherapeutic agents whose mechanism of action involves the induction of DNA damage. This assays is a counterscreen, that is more specifically, a cell-based luciferase assay following treatment with putative ELG1 antagonists to eliminate luciferase enhancers/inhibitors NIH Molecular Libraries Probe Production Network [MLPCN] NIH Chemical Genomics Center [NCGC] MLPCN Grant: R03 MH092164 Assay Provider: Kyungjae Myung, NHGRI, NIH
# 3 uL of substrate reagent will be pipetted into each well in 1536-well white, solid-bottom plates using a FRD dispenser, followed by addition of 23 nL of DMSO or compounds by pintool. After compound addition, 1 µL of luciferase will be added into the wells. The plates will be read in a ViewLux CCD-based plate reader.
row,Compound,"activity change, negative = inhibition [%]"
1,CCCSc1ccc2nc(NC(=O)OC)[nH]c2c1,64.3
2,CCCCCC1C(=O)O[C@H](C)[C@@H](NC(=O)c2cccc(NC=O)c2O)C(=O)OC(C)C1OC(=O)CC(C)C (stereo partly specified),4.59
3,O=C(CCl)c1ccc(O)c(O)c1,-10.9
4,CC(=O)OCC1=C[C@H]2[C@@H]3C(C)(C)[C@]3(OC(=O)Cc3ccccc3)C[C@@H](C)[C@]2(O)[C@@H]2C=C(C)C(=O)[C@@]2(O)C1,51.3
5,CCCC(=O)O[C@@H]1[C@@H](C)[C@@]2(O)[C@@H](C=C(CO)C[C@]3(O)C(=O)C(C)=C[C@@H]23)[C@@H]2C(C)(C)[C@]12OC(=O)CCC,64.7
6,CN[C@@H]1C[C@@]2(C)O[C@@H]([C@@H]1OC)n1c3ccccc3c3c4c(c5c6ccccc6n2c5c31)C(=O)NC4,-73.1
